Compounds with a hit are over-represented: about 11% of the library has one in this group of screens.
HSD17B inh: qHTS Assay for Inhibitors of HSD17B4, hydroxysteroid (17-beta) dehydrogenase 4. 3-hydroxyacyl-CoA dehydrogenase type-2 (Homo sapiens), Q99714. Potency, µM (series often up to 57.1 µM), hits mostly inhibitors. AID 893, 2007. hit rate 7.6% among 75,000. recombinant HSD17B10, NADH fluorescence kinetic;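 further: the protocol describes HADH2 (HSD17B10) and not the HSD17B4 of the title; nearly all actives have a fitted effect of over 70% in size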
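Enzyme plus compound, 15 min room temperature; substrate mix added (NAD+ 1 mM, beta-hydroxybutyryl-CoA 90 uM final); plates read kinetically for NADH fluorescence. HADH2 was His-tagged, E. coli-derived, 20 nM.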
PK Bst: Pyruvate Kinase | purified pyruvate kinase, luminescence ATP production; ribose 5-phosphate activator present at AC10 | Potency, µM | hit rate 1.2% among 51,000 | AID 361, 2006; in the data active means potency below about 11 µM; inconclusive means mostly about 12 µM to 25 µM;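 the screen sought inhibitors and activators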
Luciferase inh: qHTS Assay for Inhibitors of Firefly Luciferase. AID 411, 2009. Potency, µM (highest dose often 57.1 µM), usual class: inhibitors. hit rate 2.2% among 72,000. purified firefly luciferase, luminescence, 8 min; further: nearly all actives have a fitted effect of over 40% in size
Target sequence (P08659 whole entry, looked up): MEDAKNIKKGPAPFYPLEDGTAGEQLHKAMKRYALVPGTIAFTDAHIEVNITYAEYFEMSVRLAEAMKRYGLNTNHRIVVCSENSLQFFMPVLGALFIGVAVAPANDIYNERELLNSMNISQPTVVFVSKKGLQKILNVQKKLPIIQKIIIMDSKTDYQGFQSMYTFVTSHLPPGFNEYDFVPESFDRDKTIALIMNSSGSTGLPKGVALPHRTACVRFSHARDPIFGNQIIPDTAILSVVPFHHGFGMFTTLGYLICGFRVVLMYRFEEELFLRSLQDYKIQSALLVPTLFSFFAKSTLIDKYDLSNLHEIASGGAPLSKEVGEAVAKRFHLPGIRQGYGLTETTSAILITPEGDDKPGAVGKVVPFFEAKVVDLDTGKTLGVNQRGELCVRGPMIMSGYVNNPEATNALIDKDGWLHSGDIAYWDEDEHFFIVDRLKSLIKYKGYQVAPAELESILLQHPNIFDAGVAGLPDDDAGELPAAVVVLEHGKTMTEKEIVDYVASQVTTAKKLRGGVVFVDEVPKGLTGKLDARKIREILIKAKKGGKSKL
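Substrate buffer containing 10 uM ATP (pH 7.2 imidazole, Mg2+, KCl, detergent, BSA) is dispensed, compound pinned in, then luciferase/luciferin detector mix added. After 8 min at ambient temperature, light output is measured.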
ERK AVP inh: qHTS Assay for Inhibitors of the ERK Signaling Pathway using a Homogeneous Screening Assay; HEK293-V1b, vasopressin-stimulated pERK AlphaScreen; Potency, µM (highest dose often 57.5 µM), hits mostly inhibitors; hit rate 0.99% among 72,000; further: nearly all actives have a fitted effect of over 55% in size
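V1b-HEK293 cells; cpd 30 min 37C; 25 nM vasopressin 5 min; lyse 10 min; AlphaScreen beads 5 hr RT. Normalized to DMSO basal and 25 nM vasopressin; AC50 by Hill fit.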
HADH2 inh: qHTS Assay for Inhibitors of HADH2 (Hydroxyacyl-Coenzyme A Dehydrogenase, Type II). AID 886, 2007. recombinant HADH2, NADH fluorescence, beta-hydroxybutyryl-CoA. hit rate 3.4% among 73,000. Potency, µM (titrated, usually from 57.1 µM), actives largely listed as inhibitors. 3-hydroxyacyl-CoA dehydrogenase type-2 (Homo sapiens), Q99714; further: nearly all actives have a fitted effect of over 60% in size
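Buffer 100 mM Tris-HCl pH 9.0/0.01% Tween-20; HADH2 20 nM; NAD+ 1 mM; beta-hydroxybutyryl-CoA 90 uM (all final). 15 min cpd preincubation, RT.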
ALOX15 inhib: qHTS Assay for Inhibitors of 15-hLO (15-human lipoxygenase) | Polyunsaturated fatty acid lipoxygenase ALOX15 (Homo sapiens), P16050 | purified 15hLO-1, xylenol orange hydroperoxide absorbance | Potency, µM (top dose mostly 57.1 µM), hits mostly inhibitors | hit rate 1.4% among 74,000 | AID 887, 2007; further: nearly all actives have a fitted effect of over 55% in size
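Purified human 15hLO-1 (40 nM) in 25 mM Hepes pH 7.5, 0.01% Triton X-100, preincubated 15 min RT with compound, then 50 uM arachidonic acid for 6 min. Hydroperoxide read by ferrous/xylenol orange, 30 min; 573/405 nm absorbance ratio gave progress.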
Large screens that a line does not name were inactive; ! = not active in a repeat. Unless noted, the call rests on the fitted dose curve; in most records, active means well fitted curve in the direction sought with a large enough effect; inconclusive means small, poorly fitted or top-dose-only effect, or another doubt; inactive means no such curve, though single readings can be large; an effect the other way counts as inactive or inconclusive.

CN1CCN(c2ccnc(-c3ccc(N(C)C)cc3)n2)CC1	HSD17B inh 32µM (no result: PK Bst)
COc1ccc(S(=O)(=O)N2CCN(C(=O)COc3ccc4c(C)cc(=O)oc4c3)CC2)cc1	HSD17B inh 32µM, HADH2 inh inconclusive
COc1ccc2[nH]c3nc(SCc4nnc(-c5ccc(C)cc5)o4)nnc3c2c1	none
O=C(NC1CCCCCCC1)c1ccc2c(c1)OCO2	Luciferase inh 15.8µM (no result: PK Bst)
Cc1ccc(S(=O)(=O)NC(=O)Nc2ncn[nH]2)cc1	none (no result: PK Bst)
COc1ccc(CNc2nc3ccccc3n2CCN2CCCCC2)c(OC)c1	HSD17B inh 25.1µM, HADH2 inh 25.1µM
C[C@@]12C(=O)OC(=O)[C@]1(C)[C@H]1CC[C@@H]2O1	ERK AVP inh 5µM (no result: PK Bst)
CC(=O)Nc1cc2ccccc2oc1=O	HSD17B inh 13µM (no result: PK Bst)
N#Cc1c(NC(=O)CSc2ncn(-c3ccccc3)n2)sc2c1CCCC2	none
S=C(c1ccc(N2CCCC2)cc1)N1CCCCC1	ALOX15 inhib inconclusive
COc1cc(OC)c(C2CC(=O)N3CN(C)CSC3=C2C#N)cc1OC (stereo not given)	HSD17B inh inconclusive, HADH2 inh 2.5µM, ALOX15 inhib inconclusive (no result: PK Bst)
CC(C)CNS(=O)(=O)c1ccc(CCC(=O)N2CCN(Cc3ccccc3)CC2)cc1	none
Cc1ccc(C2Nc3ccccc3C(=O)N2Cc2ccco2)cc1 (stereo not given)	HSD17B inh 32µM, ERK AVP inh inconclusive, ALOX15 inhib inconclusive
COCC(=O)N(Cc1cc2ccc(C)cc2[nH]c1=O)c1ccc(OC)cc1	none
C=C[C@@](C)(O)CC[C@H]1[C@]2(C)CCCC(C)(C)[C@H]2CC[C@]1(C)O	none (no result: HSD17B inh, PK Bst, ERK AVP inh, ALOX15 inhib)
Cn1nnc2cc(NC(=O)N3CC4(C)CC3CC(C)(C)C4)ccc21 (stereo not given)	HSD17B inh inconclusive
COc1cccc(-c2nc(N3CCNCC3)c3ccccc3n2)c1	none (no result: PK Bst)
CC1=CC(=C2C(=O)c3ccccc3C2=O)C=C(C)N1C	Luciferase inh 15.8µM (no result: PK Bst)
Nc1nc2c(ncn2C2OC(CO)CC2O)c(=O)[nH]1 (stereo not given)	none (no result: PK Bst, Luciferase inh, HADH2 inh)
Nc1nc(SCC(=O)O)[nH]c(=O)c1N	none (no result: PK Bst)
O=C(NC1CC1)c1ccc(-c2nc3ccccc3s2)s1	HSD17B inh inconclusive, PK Bst 0.799, Luciferase inh 1.58µM
COc1ccc(Br)cc1CNc1ccc(O)cc1	HSD17B inh inconclusive, HADH2 inh 25µM, ALOX15 inhib inconclusive
O=c1c(-c2cc(F)cc(F)c2)nc2cnc(N3CCNCC3)nc2n1Cc1ccc(F)cc1	ERK AVP inh inconclusive (no result: PK Bst)
c1cncc(CNc2ncnc3ccc(-c4cccnc4)cc23)c1	HSD17B inh 25µM, HADH2 inh 25µM (no result: PK Bst)
Cc1csc(NC(=O)c2ccoc2C)n1	none
COc1ccc(OC)c(CNc2nc3ccccc3n2CCN2CCCCC2)c1	none
Cc1cccn2c(=O)c3cc(C(=O)NCc4cccnc4)c(=N)n(C)c3nc12	none (no result: HSD17B inh, ERK AVP inh, HADH2 inh, ALOX15 inhib)
C=CC(=O)N1C(=O)c2ccccc2S1(=O)=O	none (no result: PK Bst)
COc1ccc(-c2cc(C(F)(F)F)nc(SCCC(=O)N3CCN4CCCC4C3)n2)cc1 (stereo not given)	none
CCN(CC)CCCCn1c(-c2ccccc2)nc2c(NCCOC)nc(C)nc21	HSD17B inh 31.6µM (no result: PK Bst, Luciferase inh)
N[C@H]1[C@@H](C(=O)O)[C@H]2C=C[C@H]1C2	none (no result: PK Bst)
O=S(=O)(c1ccc2oc(-c3ccncc3)nc2c1)c1ccc2oc(-c3ccncc3)nc2c1	none
Oc1c(I)cc(Cl)c2cccnc12	ERK AVP inh 12.6µM!
COc1ccccc1N1C(=O)CC(Nc2ccc(N3CCOCC3)cc2)C1=O (stereo not given)	ERK AVP inh inconclusive, HADH2 inh inconclusive, ALOX15 inhib 12.6µM
COCCn1c(=O)[nH]c2cc(C(=O)NCCN3CCN(c4cccc(Cl)c4)CC3)ccc2c1=O	HSD17B inh inconclusive, HADH2 inh inconclusive
CC1(C)Cc2c(c(N3CCOCC3)nc3sc(C(=O)N4CCCCC4)c(N)c23)CO1	HSD17B inh 20µM, ALOX15 inhib inconclusive (no result: PK Bst)
CCN(CC)c1ccc(NC(=O)c2ccc(Br)o2)c(C)c1	ERK AVP inh 25.1µM, ALOX15 inhib inconclusive
Cc1cc(NC(=O)CCCS(=O)(=O)c2nc(-c3cccs3)cc(C(F)(F)F)n2)no1	HSD17B inh 32µM, HADH2 inh 25µM (no result: PK Bst)
Nn1c(CSc2nc3ccccc3o2)nnc1CSc1nc2ccccc2o1	none
CCOCCCNC(=O)c1cc2c(-c3ccc(Cl)cc3)nn(C)c2s1	HSD17B inh 31.6µM (no result: PK Bst)
CC(C)CN1CCC2(CC1)CCN(C(=O)c1ccco1)CC2	none (no result: PK Bst)
CCOc1ccc2noc3c2c1C(=O)c1ccccc1-3	none (no result: PK Bst)
CCOCCCn1c(=N)c(C(=O)NCc2ccc3c(c2)OCO3)cc2c(=O)n3cccc(C)c3nc21	HSD17B inh inconclusive (no result: PK Bst)
OC/C=C/c1ccc(O)c(O)c1	none (no result: PK Bst, Luciferase inh, HADH2 inh)
C=CCn1c(=S)[nH]c2ccc(Br)cc2c1=O	HSD17B inh 25µM, HADH2 inh inconclusive
CCOc1ccc(C2NC(=O)c3ccccc3O2)cc1 (stereo not given)	HSD17B inh inconclusive (no result: PK Bst)
CC[C@H]1C2=C3C(CC[C@H]4C(OC)OC[C@](C)([C@@H]34)N(C(=O)OC(C)(C)C)C2)C(CO)C1CO (stereo not given in full)	none (no result: PK Bst, Luciferase inh, ALOX15 inhib)
Cc1cccn2c(=O)c3cc(C(=O)NCc4ccco4)c(=N)n(C(C)C)c3nc12	HSD17B inh 25µM, HADH2 inh 32µM (no result: PK Bst)
CC[C@](C)(CN(C)C)OC(=O)c1ccccc1	none (no result: PK Bst, Luciferase inh)
CN(C)CCCn1cnc2cc(Cl)c(Cl)cc21	none (no result: PK Bst)
CC1=NNC(=S)NCCCN2CCN(CCCNC(=S)NN=C(C)C=NNC(=S)NCCCN3CCN(CCCNC(=S)NN=C1)CC3)CC2	none (no result: PK Bst)
Nc1nc2c(c3c1c(=O)oc1ccccc13)CCCCC2	HSD17B inh 20µM (no result: PK Bst)

Assay outcomes from PubChem BioAssay.
